# From PubChem BioAssay
# Only some compounds are listed: those with a hit (about 28% of all), similar ones and a draw of the others.
# Mac1 fbg enh: enhancers of human CD11b/CD18 binding to fibrinogen; P05107+P11215; K562 CD11b/CD18 adhesion to fibrinogen, ATPlite luminescence; activation, % at 10 µM; hit rate 0.07% among 93,000;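 active = 10 µM primary screen giving 50% or more activity, confirmed by 40% or more on retest at that dose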
# CD11b adhes inh: CD11b/CD18-fibrinogen binding inhibition; AID 1497; inhibition, % at 10 µM; K562 CD11b/CD18 adhesion to fibrinogen, ATPlite luminescence; Mn2+ added to activate the integrin; hit rate 0.54% among 93,000;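 active = primary inhibition of 50% or more at 10 µM, then 40% or more on retest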
# CYP2C19 activ: cytochrome P450 2C19 (human) activation. P33261. recombinant CYP2C19, luciferin-H EGE luminescence; stronger effect = higher value; 0 = fully inhibited enzyme, 1 = untreated enzyme. activation factor at 5 µM. 96,000 tested, under 10 active;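 active = activation factor of at least 2 at 5 µM in the primary screen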;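 also: 0 = wells with 2.5 mM tranylcypromine and 1 = vehicle-only wells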
# CYP2C19 inh: blocks human cytochrome P450 2C19; CYP2C19 Supersomes, luciferin-H EGE luminescence, 30 min; inhibition, % at 5 µM; hit rate 21% among 96,000; AID 778;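 active = CYP2C19 inhibition above a set limit at 5 µM in the primary screen, cut at about 50% in these data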;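 also: plate controls were negative control wells for no effect and 2.5 mM tranylcypromine positive control for full effect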
# CYP2C9 inhib: human CYP2C9 inhibition | inhibition, % at 5 µM | AID 777 | P11712 | hit rate 20% among 96,000 | CYP2C9 Supersomes, luciferin-H conversion, luminescence;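 active = blocking of liver enzyme CYP2C9 beyond about 50% at 5 µM, limit read from the data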
# Target sequence (P11712 whole entry, looked up): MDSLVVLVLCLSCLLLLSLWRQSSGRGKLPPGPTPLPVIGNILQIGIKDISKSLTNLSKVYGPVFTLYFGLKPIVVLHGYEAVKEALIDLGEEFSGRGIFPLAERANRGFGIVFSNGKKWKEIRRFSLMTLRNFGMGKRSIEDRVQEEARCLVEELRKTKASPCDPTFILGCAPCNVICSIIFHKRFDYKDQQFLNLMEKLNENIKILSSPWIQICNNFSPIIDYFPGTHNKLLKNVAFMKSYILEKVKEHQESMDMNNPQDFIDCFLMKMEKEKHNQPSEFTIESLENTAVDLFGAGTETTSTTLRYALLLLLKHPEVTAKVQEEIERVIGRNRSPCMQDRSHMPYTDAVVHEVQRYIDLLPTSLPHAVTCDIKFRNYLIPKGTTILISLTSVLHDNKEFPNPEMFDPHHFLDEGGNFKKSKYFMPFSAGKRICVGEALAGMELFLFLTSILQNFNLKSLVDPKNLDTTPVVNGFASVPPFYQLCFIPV
# CYP2C9 activ: increases human cytochrome P450 2C9 activity | P11712 | recombinant CYP2C9, luciferin-H conversion, luminescence; stronger effect = higher value; factor 1 = untreated enzyme, 0 = blocked | activation factor at 5 µM | hit rate 1.4% among 96,000;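 active = activation factor of 2 or more for CYP2C9 at a 5 µM dose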;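 also: 0 = sulfaphenazole-blocked wells and 1 = vehicle-only wells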
# Starred values were filed as active, the others as inactive; . = not tested or not shown.
SMILES,Mac1 fbg enh,CD11b adhes inh,CYP2C19 activ,CYP2C19 inh,CYP2C9 inhib,CYP2C9 activ
COc1ccc(C(C)=O)cc1CN1C(=O)NC2(CCCCCC2)C1=O,-0.2,-8.9,0.1,88.3*,29.0,0.7
Cc1ccc2[nH]c(O)c(N=NC(=O)CCc3ccccc3)c2c1Br,11.8,5.1,.,.,.,.
Cc1nc(N2CCN(Cc3nc4ccccc4[nH]3)CC2)c2oc3ccccc3c2n1,1.4,-4.4,0.2,83.7*,92.4*,0.1
CN(CC(=O)NC1CCCCCCC1)S(=O)(=O)c1cccc2cccnc12,1.9,-6.2,0.2,75.3*,-10.2,1.1
CC(C)OC(=O)C1C(=O)CC(C)(O)C(C(=O)OC(C)C)C1c1cccc(O)c1 (configuration not stated),0.6,-17.1,0.5,49.7,22.4,0.8
CCOc1cc(/C=N/NC(=O)COc2cccc(C)c2)ccc1OC(=O)c1cccs1,.,.,0.8,18.2,58.7*,0.4
O=C(NC1CCCCC1)C1CCN(S(=O)(=O)N2CCCCCC2)CC1,-6.2,8.7,1,-0.2,9.4,0.9
C/C(=N\NC(=O)c1ccccc1)c1ccc(C)c([N+](=O)[O-])c1,3.5,-5.8,.,.,.,.
Cc1nc2c([nH]1)C1(CCN(Cc3ccccc3)CC1)C(C#N)=C(N)O2,6.8,-32.4,0.8,18.1,14.3,0.9
CC1(C)CC(=O)C=C(NCC2CCCO2)C1 (configuration not stated),-4.1,-9.7,1,-0.7,-9.5,1.1
N#Cc1c(NC(=O)c2cc(-n3cnnc3)ccc2Cl)sc2c1CCCC2,-3.9,17.5,0.8,15.5,18.5,0.8
COc1ccc(CC(=O)OCC(=O)NC(=O)NC2CCCCC2)cc1,5.6,4.1,0.9,11.8,55.6*,0.4
O=C(CCl)Nc1cc(-c2ccccc2)nn1-c1ccccc1,0.9,7.8,0.2,83.4*,59.5*,0.4
COC(=O)CN1C(c2ccccc2)=Nc2ccc(Cl)cc2C1c1ccccc1 (configuration not stated),5.0,21.3,0.7,25.2,20.3,0.8
O=C(NC1CCCC1)C(c1ccsc1)N(C(=O)Cc1cccs1)c1cccc(F)c1 (configuration not stated),.,.,1,3.0,8.2,0.9
CCC(=O)Nc1ccc(NC(=O)c2ccco2)c(OC)c1,3.6,-15.9,1.1,-5.6,26.2,0.7
O=C(O)CCC(=O)OCC1CCCO1 (configuration not stated),-1.9,-10.0,1,0.2,3.2,1
Cc1cc(C)c(NC(=O)CCCC(=O)O)c(Cl)c1,-10.4,-3.2,1,0.3,-10.6,1.1
COc1ccc(C(=O)C/C(=C\C(=O)c2ccc(C)cc2)c2ccccc2)cc1,.,.,0.5,47.8,74.2*,0.3
CC1CCCCC1NC(=O)Cn1ncc2ccccc21 (configuration not stated),-4.7,0.3,0.7,30.7,-2.3,1
CCOc1ccc(N2CC(C(=O)Nc3ccccc3F)CC2=O)cc1 (configuration not stated),-3.7,-24.6,0.8,16.2,67.8*,0.3
Cc1cc(C(C)(C)C)oc1C(=O)N(CC(=O)NC1CCCC1)c1c(C)cccc1C,2.5,-12.6,0.6,42.4,32.8,0.7
CCN(CC(=O)Nc1ccccc1Br)Cc1nc2ccccc2c(=O)[nH]1,.,.,0.5,53.7*,49.5,0.5
CN(C)CCCNC(=O)C1CCNCC1,1.3,3.2,1,4.8,-0.6,1
C=CCNC(=O)CN(c1cccc(Br)c1)S(C)(=O)=O,-0.5,7.6,0.9,12.1,-28.3,1.3
SMILES,Mac1 fbg enh,CD11b adhes inh,CYP2C19 activ,CYP2C19 inh,CYP2C9 inhib,CYP2C9 activ
CC(=O)Nc1ccc(NC(=O)CSc2ccc(C)cc2)cc1,-3.7,0.0,0.3,70.4*,81.0*,0.2
Cc1ccc2c(c1)cc(C)c1nnc(SCC(=O)NCc3ccco3)n12,0.1,7.2,0.8,22.7,-28.8,1.3
CC1(C)NC(=O)N(CCCOc2ccc3c(c2)CCC3)C1=O,11.1,-2.8,0.1,90.1*,11.0,0.9
c1ccc(N2CCN(Cc3ccnc4ccccc34)CC2)cc1,-7.7,76.1*,0.4,64.4*,8.7,0.9
CCCOc1ccc(Cn2cnc3ccccc32)cc1,-8.2,89.4*,0.4,64.7*,86.6*,0.1
COc1cc(NC(=O)c2ccco2)c(OC)cc1NC(=O)CCC(=O)Nc1cc(C)cc(C)c1,10.1,-24.2,0.6,35.6,66.1*,0.3
Cc1cccc(N2CCN(C(=O)CCn3c(=S)[nH]c4cc5c(cc4c3=O)OCO5)CC2C)c1 (configuration not stated),1.2,4.6,0.5,48.4,53.4*,0.5
CCN(CC)S(=O)(=O)c1cc(C(=O)Nc2ccc(Cl)cn2)ccc1C,-0.1,13.9,0.2,80.6*,79.9*,0.2
CCOC(=O)c1cc(C(C)=O)n2ccccc12,-2.1,2.4,1.1,-9.7,-50.6,1.5
Cn1nc(C(=O)N2CCc3ccccc3C2)c2ccccc2c1=O,0.8,-7.2,0.4,58.4*,53.8*,0.5
CSC1=C(C#N)C(CC(C)C)C(C(C)=O)=C(C)N1 (configuration not stated),-0.8,-12.3,0.2,81.5*,48.8,0.5
CC(=O)NC1(C(F)(F)F)C(=O)NC(C)=C1C#N (configuration not stated),-1.9,8.1,1.2,-17.5,-12.9,1.1
CCOC(=O)C1CCN(C(=O)Nc2ccccc2Cl)CC1,-3.2,-2.3,0.4,64.8*,5.4,0.9
CCCCCCC(=O)Nc1nc(C)c(-c2csc(Nc3cc(Cl)ccc3C)n2)s1,.,.,0.6,36.9,37.6,0.6
Cc1sc2ncnc(NCCc3ccc(S(N)(=O)=O)cc3)c2c1C,-5.4,51.4*,0.9,6.1,3.5,1
CC(C)CC(OC(=O)c1cccs1)C(=O)NCc1cccs1 (configuration not stated),-4.3,1.1,0,95.3*,92.2*,0.1
COc1cc(NC(=O)c2ccc(-c3ccc(Br)cc3)o2)ccc1NC(=O)C(C)C,8.2,7.0,0.5,54.4*,42.9,0.6
CCOC(=O)C(C)Oc1nc(Oc2ccccc2)nc(N(C)C)n1 (configuration not stated),-1.1,-24.3,0.4,57.1*,29.6,0.7
Cc1ccc(-c2nnn(CC(=O)N(c3ccccc3)C(C(=O)NCC3CCCO3)c3ccc(Cl)cc3)n2)cc1 (configuration not stated),.,.,0.4,61.9*,87.6*,0.1
O=C(CSC1=NCCS1)Nc1ccc(S(=O)(=O)N2CCCCCC2)cc1,-3.3,12.0,0.6,39.0,62.4*,0.4
Cc1nn(S(=O)(=O)c2ccccc2)c(C)c1Sc1ccc([N+](=O)[O-])cc1,-6.5,82.9,0.4,62.3*,35.8,0.6
CCc1nn2c(=O)cc(N3CCN(c4cc(C)nc5ccccc45)CC3)nc2s1,-1.3,-6.2,1,-3.8,-6.9,1.1
O=C(C1CCC(=O)N1Cc1ccccc1Cl)N1CCN(c2cccc(Cl)c2)CC1 (configuration not stated),-0.8,7.2,0.9,13.7,21.0,0.8
CC(C)CC(c1nnnn1CCc1ccccc1)N1CCN(C(=O)c2ccco2)CC1 (configuration not stated),-4.1,-2.8,0.2,80.1*,98.5*,0
